Molecules are shown by their SMILES. Activity calls are given as the source filed them.

In assay [1] the test system is Human papillomavirus type 1a protein E7 (residues 44-93). Description: small molecules binding HPV E7 44-93 – biochemical, small-molecule microarray, residues 44-93, 635 nm fluorescence, primary screen (AID 1108).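 Further: E7 fragment applied at 1 µg/mL in TBST for 1 h at 4 C; score combines spot fluorescence with its signal to noise ratio.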 To be noted: fluorescence 635 nm, higher = more signal.
Assay [2] is described as follows: hepatitis C replication reporter changes, two-sided – Huh7 cells, luciferase reporter, HCV replication inhibitor project, primary screen (AID 1109).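 Further: huh7 hepatoma cells harbouring a luciferase neomycin HCV replicon reporter; luciferase luminescence as measure of HCV replicon replication; test concentration not given here.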 The following applies: Huh7 HCV replicon luciferase reporter, 48 h; higher = more signal.
The target in assay [3] is Left-right determination factor 2 (Homo sapiens) (UniProt O00292). Kind of assay: small molecules binding LEFTY2 protein – biochemical, small-molecule microarray, 635 nm fluorescence scan, primary screen (AID 1110). The following applies: higher = more signal.
Chain of Left-right determination factor 2 (Homo sapiens) (O00292 whole entry, looked up): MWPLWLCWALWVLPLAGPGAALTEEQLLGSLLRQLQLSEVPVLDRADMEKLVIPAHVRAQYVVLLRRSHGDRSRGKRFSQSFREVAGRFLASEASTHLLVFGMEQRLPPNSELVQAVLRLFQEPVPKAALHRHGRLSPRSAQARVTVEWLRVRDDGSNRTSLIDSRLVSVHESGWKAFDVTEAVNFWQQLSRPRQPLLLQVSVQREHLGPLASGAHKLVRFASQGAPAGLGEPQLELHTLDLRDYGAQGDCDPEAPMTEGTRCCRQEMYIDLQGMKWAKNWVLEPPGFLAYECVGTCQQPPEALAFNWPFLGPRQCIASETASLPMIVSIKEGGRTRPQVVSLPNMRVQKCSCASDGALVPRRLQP
Assay [4] addresses Calmodulin-1 (Homo sapiens) (UniProt P0DP23). Kind of assay: small molecules binding calmodulin-1 with EGTA – biochemical, small-molecule microarray, Cy5-labelled CALM1, profiling panel (AID 1111).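 Further: labelled calmodulin applied in Tris saline Tween buffer holding calcium plus EGTA and DTT.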 To be noted: Cy5-CALM1 binding fluorescence, higher = more signal.
The target is the same in assay [5]. Kind of assay: small molecules binding Ca-loaded calmodulin-1 – biochemical, small-molecule microarray, Cy5-labelled CALM1, plus calcium, artefact control for SMM control-protein annotation, profiling panel (AID 1112).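 Further: score merges spot fluorescence with signal to noise from triplicate slides.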 The following applies: Cy5-CALM1 binding fluorescence, higher = more signal.
A short description of assay [6]: probe aWnt5a binding to arrayed compounds – biochemical, biotinylated probe, 635/667 nm fluorescence, primary screen (AID 1113).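 Further: score merges 667 nm fluorescence intensity with signal-to-noise per printed feature.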 The following applies: small-molecule microarray, higher = more signal.
Assay [7] is described as follows: probe aShh binding to arrayed compounds – biochemical, biotinylated probe, 635/667 nm fluorescence, primary screen (AID 1114).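 Further: probe is biotin-labelled aShh protein from a stem cell growth factor screen; measures binding of labelled protein to compounds printed on the slide; score merges feature fluorescence at 667 nm with signal-to-noise.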 To be noted: small-molecule microarray, higher = more signal.
Assay [8] can be described thus: probe aNog binding to arrayed compounds – biochemical, biotinylated probe, 635/667 nm fluorescence, primary screen (AID 1115).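 Further: probe is biotinylated aNog protein used at 0.15 µg/mL for 1 h at 4 C; z-score combines 667 nm fluorescence of each spot with its signal to noise.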 The following applies: small-molecule microarray, higher = more signal.
In assay [9] the target is Torsin-1A-interacting protein 1 (Homo sapiens) (UniProt Q5JTV8). Kind of assay: compound microarray binding of lysate hLAP1 – cell lysate, small-molecule microarray, COS7 lysate, 635/667 nm fluorescence, primary screen (AID 1116). To be noted: 635 nm fluorescence, higher = more signal.
Chain of Torsin-1A-interacting protein 1 (Homo sapiens) (Q5JTV8 whole entry, looked up): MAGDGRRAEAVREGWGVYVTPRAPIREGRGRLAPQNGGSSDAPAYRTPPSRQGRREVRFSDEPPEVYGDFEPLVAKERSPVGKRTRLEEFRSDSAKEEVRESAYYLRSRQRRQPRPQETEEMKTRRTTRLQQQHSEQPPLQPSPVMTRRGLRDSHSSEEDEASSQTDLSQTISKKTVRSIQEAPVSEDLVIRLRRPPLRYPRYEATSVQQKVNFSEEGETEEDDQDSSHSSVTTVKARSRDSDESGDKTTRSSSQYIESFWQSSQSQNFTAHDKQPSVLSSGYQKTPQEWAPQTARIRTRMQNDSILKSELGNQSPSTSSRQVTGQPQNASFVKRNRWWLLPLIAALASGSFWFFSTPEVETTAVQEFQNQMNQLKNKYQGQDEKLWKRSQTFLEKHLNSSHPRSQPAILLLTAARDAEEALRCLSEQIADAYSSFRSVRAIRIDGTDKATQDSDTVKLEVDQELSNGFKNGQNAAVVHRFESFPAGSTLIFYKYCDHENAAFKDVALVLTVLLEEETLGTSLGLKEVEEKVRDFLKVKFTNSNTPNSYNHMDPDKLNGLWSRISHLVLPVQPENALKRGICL
Assay [10] has as its target Alpha-bungarotoxin (Bungarus multicinctus) (UniProt P60615). Description: compounds binding labelled alpha-BTX control protein – biochemical, small-molecule microarray, Alexa647 label, 635/667 nm fluorescence, artefact control for SMM control protein annotation, profiling panel (AID 1117). To be noted: alpha-BTX-A647 binding fluorescence, higher = more signal.
The target in a further assay is Albumin (Bos taurus) (UniProt P02769). Description: compounds binding labelled BSA control protein – biochemical, small-molecule microarray, Alexa647 label, 635/667 nm fluorescence, artefact control for SMM control protein annotation, profiling panel (AID 1118).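 Further: score merges 667 nm emission intensity and signal-to-noise per printed compound spot.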 The following applies: BSA-A647 binding, fluorescence 635 nm, higher = more signal.
Chain of Albumin (Bos taurus) (P02769 whole entry, looked up): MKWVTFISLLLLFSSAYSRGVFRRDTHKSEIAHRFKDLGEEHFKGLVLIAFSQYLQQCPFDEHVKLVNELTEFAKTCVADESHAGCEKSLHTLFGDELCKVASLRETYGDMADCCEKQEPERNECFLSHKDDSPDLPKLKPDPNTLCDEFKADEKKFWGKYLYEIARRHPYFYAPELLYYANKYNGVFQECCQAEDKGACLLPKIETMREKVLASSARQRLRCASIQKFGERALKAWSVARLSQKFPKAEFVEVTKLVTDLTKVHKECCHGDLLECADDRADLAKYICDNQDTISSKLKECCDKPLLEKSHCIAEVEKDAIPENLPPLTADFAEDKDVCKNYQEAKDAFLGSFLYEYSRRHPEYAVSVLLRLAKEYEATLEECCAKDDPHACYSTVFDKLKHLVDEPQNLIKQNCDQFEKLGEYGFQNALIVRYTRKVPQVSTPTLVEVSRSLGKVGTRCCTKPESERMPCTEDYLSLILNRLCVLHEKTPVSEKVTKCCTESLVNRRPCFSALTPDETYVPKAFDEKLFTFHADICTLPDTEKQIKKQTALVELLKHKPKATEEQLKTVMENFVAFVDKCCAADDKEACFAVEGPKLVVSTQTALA
Assay [11] in a line: probe aXIP binding to arrayed compounds – biochemical, NeuroSMM set, 635/667 nm fluorescence, primary screen (AID 1119).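 Further: probe is the protein aXip251-270 applied at 1 µg/mL to compound-printed slides; binding of probe to printed compounds measured as 667 nm fluorescence plus signal to noise.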 To be noted: small-molecule microarray, higher = more signal, called active from +8 up or from −8 down.
Assay [12] can be described thus: probe aNOTCH3 binding on compound microarray – biochemical, small-molecule microarray, 635/667 nm fluorescence, primary screen (AID 1120).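 Further: probe is a biotin-tagged antibody raised against NOTCH3 rather than NOTCH3 protein; score merges spot fluorescence near 667 nm with spot signal to noise.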 The following applies: higher = more signal.
Assay [13] can be described thus: probe aNOTCH2 binding on compound microarray – biochemical, small-molecule microarray, 635/667 nm fluorescence, primary screen (AID 1121).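 Further: score merges feature fluorescence read at 667 nm with its signal to noise.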 To be noted: higher = more signal.
For assay [14], the target named is Carbonic anhydrase 2 (Homo sapiens) (UniProt P00918). Description: compounds binding carbonic anhydrase 2 – biochemical, small-molecule microarray, Alexa647-labelled CAII, profiling panel (AID 1122). The following applies: CAII-A647 binding fluorescence, higher = more signal.
The nature of assay [15]: COS7 lysate on small-molecule microarray, probe aHis, 635 nm (AID 1123).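 Further: z-score combines 667nm fluorescence intensity with signal-to-noise per printed compound spot.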 The following applies: COS7 cell lysate, fluorescence, higher = more signal.
The nature of assay [16]: probe aLAP1 signal on lysate-treated microarray – cell lysate, small-molecule microarray, COS7 lysate, primary screen (AID 1124).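 Further: lysate comes from COS7 cells expressing LAP1 and is applied at 0.3 µg/mL; score merges spot fluorescence near 667 nm with signal-to-noise over triplicate slides.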 The following applies: probe aLAP1, fluorescence, higher = more signal.
Another assay deals with Sam68 (KHDRBS1). Kind of assay: compounds binding KHDRBS1 protein – biochemical, small-molecule microarray, 635 nm fluorescence, primary screen (AID 1125).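 Further: score merges 667 nm channel intensity with signal to noise over triplicate slides.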 To be noted: higher = more signal.
Assay [17] has as its system Chordin-like protein 2 (CHRDL2). Description: compounds binding chordin-like 2 – biochemical, small-molecule microarray, 635 nm fluorescence, primary screen (AID 1126).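 Further: printed compound slides probed with Chrdl2 protein at 4 µg/mL for 1 h at 4 C; score merges 667 nm emission intensity with signal to noise over three replicate slides.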 The following applies: fluorescence 635 nm, higher = more signal.
Assay [18] deals with Concanavalin-A (Canavalia ensiformis) (UniProt P02866). Kind of assay: compounds binding concanavalin A lectin – biochemical, small-molecule microarray, Alexa647 label, 635 nm, artefact control for SMM control protein annotation, primary screen (AID 1127).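 Further: z combines 667 nm emission intensity with signal-to-noise across three replicate slides.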 To be noted: ConA-A647 binding fluorescence, higher = more signal.
Chain of Concanavalin-A (Canavalia ensiformis) (P02866 whole entry, looked up): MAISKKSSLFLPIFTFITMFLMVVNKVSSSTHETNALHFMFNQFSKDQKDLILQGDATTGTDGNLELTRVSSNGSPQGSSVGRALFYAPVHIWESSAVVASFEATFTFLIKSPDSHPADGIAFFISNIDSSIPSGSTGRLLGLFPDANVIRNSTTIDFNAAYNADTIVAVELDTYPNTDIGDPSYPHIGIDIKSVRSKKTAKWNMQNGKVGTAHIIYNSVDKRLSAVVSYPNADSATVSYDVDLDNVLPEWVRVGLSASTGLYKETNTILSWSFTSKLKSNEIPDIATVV

Chain of Alpha-bungarotoxin (Bungarus multicinctus) (P60615 whole entry, looked up): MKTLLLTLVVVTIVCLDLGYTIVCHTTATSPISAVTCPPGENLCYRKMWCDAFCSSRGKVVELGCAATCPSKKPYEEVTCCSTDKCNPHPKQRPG

For the compound `CC(C)NC(=O)[C@@H]1c2ccccc2C(=O)N(Cc2cc(C(F)(F)F)cc(C(F)(F)F)c2)[C@H]1c1ccc(CO)cc1`, the composite z-score in [1] is 0.376; in assay [3], 0.147; in assay [4], 0.876; in assay [5], 0.221; in assay [6], -0.176; in assay [7], -0.0793. Besides, the composite z-score in assay [8] is 0.735; in assay [9], 0.724; in assay [10], 0.594; in the assay with Albumin (Bos taurus), 0.52; in [12] it was -0.0931; in [13], -0.0052. Moreover, the composite z-score in [14] was 0.298; in assay [15] it was 2.38; in [16], 0.706; in the assay with Sam68 (KHDRBS1) it was 1.3; in assay [17], 0.0933; in [18], 1.09. This compound yielded a z-score in [2] of -0.153. Moreover, in assay [11], the composite Z-score was 1.21 (inactive).
Turning to `COC(=O)[C@@]1(Cc2ccc(F)cc2)[C@H]2c3cc(C(=O)N4CCCC4)n(Cc4ccccc4)c3C[C@H]2CN1C(=O)c1ccccc1`, the composite z-score in assay [1] is 1.07; in [3], -0.253; in assay [4], 1.98; in assay [5], 0.666; in assay [6] it was -0.0843; in assay [7], -0.367. Moreover, the composite z-score in [8] was -0.357; in assay [9], 1.56; in assay [10], 0.657; in the assay with Albumin (Bos taurus), 0.946; in [12] it was 0.23; in [13], 0.0291. For the same compound, the composite z-score in assay [14] was 0.793; in assay [15], 2.25; in assay [16], 0.65; in the assay on Sam68 (KHDRBS1) it was 0.253; in assay [17], -1.32; in [18], 0.428. In assay [2], the z-score is -2.41. The composite Z-score in assay [11] was 1.06 (inactive).
As for `CN1C(=O)C2C=CC(C(O)c3ccc(F)cc3)N(N3CCCCC3)C2C1=O` (stereo not given), the composite z-score in assay [1] was 0.491; in [3], -0.781; in [4], 1.72; in assay [5] it was 1.23; in assay [6] it was 0.212; in assay [7] it was 0.949. Besides, the composite z-score turned out to be 0.893 in assay [8]; 2.05 in assay [9]; 0.164 in assay [10]; 0.853 with Albumin (Bos taurus); 0.29 in assay [12]; 0.155 in assay [13]. In addition, the composite z-score was 0.714 in assay [14]; 1.5 in assay [15]; 0.804 in assay [16]; 1.32 in the assay with Sam68 (KHDRBS1); -1.42 in assay [17]; 1.08 in assay [18]. In assay [2], this compound gave a z-score of 0.269. The composite Z-score in [11] is -0.908 (inactive).
Turning to `CC(C)c1ccc(NN2C(C(O)c3ccccn3)C=CC3C(=O)N(c4ccccc4)C(=O)C32)cc1` (stereo not given), the composite z-score came to 1.51 in assay [1]; 0.581 in [3]; 1.11 in assay [4]; 0.214 in assay [5]; 0.145 in assay [6]; 0.04 in assay [7]. Moreover, the composite z-score in assay [8] worked out at 1.7; in assay [9] it was 1.34; in assay [10], 0.964; in the assay with Albumin (Bos taurus), 0.835; in assay [12] it was 0.447; in assay [13] it was 0.142. Moreover, the composite z-score is 0.808 in assay [14]; 2.92 in assay [15]; 0.881 in [16]; 1.32 in the assay on Sam68 (KHDRBS1); -0.159 in assay [17]; 1.1 in assay [18]. In assay [2], this compound gave a z-score of -0.112. The composite Z-score in assay [11] was -0.232 (inactive).
For `[N-]=[N+]=NCc1ccccc1C[C@]1(C(=O)NCCN2CCOCC2)N=C(c2ccc(OCCCO)cc2)O[C@H]1c1ccccc1`, the composite z-score in [1] is 1.45; in [3] it was -0.481; in [4], 0.835; in assay [5], -0.401; in assay [6] it was 0.0215; in assay [7], 0.131. The composite z-score in assay [8] is -0.465; in assay [9], 1.46; in assay [10] it was 1.16; in the assay with Albumin (Bos taurus), 0.528; in [12] it was 0.408; in [13], -0.126. The composite z-score was 0.668 in [14]; 1.78 in [15]; 0.488 in assay [16]; 1.3 in the assay on Sam68 (KHDRBS1); -1.03 in assay [17]; 0.885 in assay [18]. For the same compound, the z-score in assay [2] is -2.64. Further, the composite Z-score in assay [11] is 0.356 (inactive).
For the compound `C=C[C@@H](O)[C@H]1CC(c2ccccc2)=NO1`, the composite z-score was -0.893 in assay [1]; 0.277 in assay [3]; -0.358 in assay [4]; -0.711 in assay [5]; -0.208 in assay [6]; 0.167 in assay [7]. Further, the composite z-score in assay [8] is -0.0524; in assay [9], 0.0222; in [10] it was -0.0532; with Albumin (Bos taurus), -0.596; in [12] it was -0.1; in [13], -0.084. Further, the composite z-score in assay [14] was -0.0997; in assay [15], -0.322; in [16], -0.156; with Sam68 (KHDRBS1), -0.542; in assay [17], 0.647; in [18] it was 0.334. The compound further returned a z-score in assay [2] of 0.479. Further, the composite Z-score in assay [11] is 0.303 (inactive).
